# This is one part of a sample in which hits are shown more often than they occur.
# KDM4E inh: qHTS Assay for Inhibitors of Human Jumonji Domain Containing 2E (JMJD2E) | 1.6% of 230,000 active | Potency, µM (series often up to 57.1 µM), for inactives: at the highest dose activity change, negative = inhibition, usual class: inhibitors | JMJD2E catalytic domain, FDH-coupled NADH fluorescence (FDH is formaldehyde dehydrogenase) | Lysine-specific demethylase 4E (Homo sapiens), B2RXH2; active = well fitted inhibition curve with a large enough effect, not every such curve was filed as active; inconclusive = small, poorly fitted or top-dose-only effect, or another doubt; inactive = no such curve, though single readings can be large or run the other way;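 note: 0% = wells with enzyme and -100% = buffer wells without enzyme; nearly all actives have a fitted effect of over 50% in size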
# RECQ1 inh: qHTS Assay for Inhibitors of RecQ-Like Dna Helicase 1 (RECQ1); ATP-dependent DNA helicase Q1 (Homo sapiens), P46063; 0.54% of 240,000 active; Potency, µM (doses to about 57.3 µM), for the others: top-dose activity, negative = inhibition, hits mostly inhibitors; RECQ1 DNA unwinding, red fluorescence kinetic read; AID 2549, 2010;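 note: plate controls were vehicle for no effect and no enzyme for full effect; nearly all actives have a fitted effect of over 30% in size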
# Target sequence (P46063 whole entry, looked up): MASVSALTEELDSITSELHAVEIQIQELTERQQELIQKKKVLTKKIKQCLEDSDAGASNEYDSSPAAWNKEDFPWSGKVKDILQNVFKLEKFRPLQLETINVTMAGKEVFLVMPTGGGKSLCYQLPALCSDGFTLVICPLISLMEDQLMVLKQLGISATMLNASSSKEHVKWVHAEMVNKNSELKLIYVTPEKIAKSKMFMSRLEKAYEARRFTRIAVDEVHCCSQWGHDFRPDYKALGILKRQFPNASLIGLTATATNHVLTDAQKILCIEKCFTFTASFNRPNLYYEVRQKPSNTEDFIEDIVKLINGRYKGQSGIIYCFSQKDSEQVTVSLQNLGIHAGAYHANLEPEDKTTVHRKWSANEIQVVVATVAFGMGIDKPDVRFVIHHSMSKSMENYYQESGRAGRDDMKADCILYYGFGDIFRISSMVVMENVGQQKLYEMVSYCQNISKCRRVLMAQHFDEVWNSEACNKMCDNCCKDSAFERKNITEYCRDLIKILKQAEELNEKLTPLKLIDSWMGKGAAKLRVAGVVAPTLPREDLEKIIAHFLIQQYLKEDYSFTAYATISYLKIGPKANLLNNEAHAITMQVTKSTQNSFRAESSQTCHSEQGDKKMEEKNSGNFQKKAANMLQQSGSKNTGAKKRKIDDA
#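 RECQ1T1 50 nM; forked duplex (20 bp + 30-nt ss tails) 200 nM, ATP 2 mM final; pH 8.0, 2 mM MgCl2, 2.5 ug/ml poly(dI-dC); 15 min compound preincubation; discontinuous kinetic read over 2 h at RT.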
# KAT2A inh: qHTS Assay for Inhibitors of GCN5L2; GCN5L2 HAT assay, ThioGlo1 CoA-SH fluorescence; 0.21% of 390,000 active; Potency, µM (series often up to 58.9 µM), for inactives: top-dose activity change, negative = inhibition, hits mostly inhibitors; Histone acetyltransferase KAT2A (Homo sapiens), Q92830
#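 GCN5L2 (20 nM) in 50mM HEPES pH 7.5, 0.1mM EDTA, 0.01% Tween-20 preincubated 15 min with compounds at room temperature. Reaction started with H3(1-25) 75uM, acetyl-CoA 70uM, ThioGlo1 50uM; CoA-thiol fluorescence (Ex340/Em540) read at 0 and 20 min.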
# BLM helicase inh: qHTS Assay for Inhibitors of Bloom's syndrome helicase (BLM). recombinant BLM DNA unwinding, fluorescence dequenching. Potency, µM (doses to about 56.1 µM), for inactives: at the top dose activity change, negative = inhibition, actives largely listed as inhibitors. 0.2% of 350,000 active. AID 2528, 2010;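 note: plate controls were vehicle for no effect and no enzyme for full effect; nearly all actives have a fitted effect of over 35% in size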
# L3MBTL1 inh: qHTS Assay for the Inhibitors of L3MBTL1. AID 485360, 2010. AlphaScreen L3MBTL1–H3K9me1 peptide binding. 0.66% of 230,000 active. Lethal(3)malignant brain tumor-like protein 1 (Homo sapiens), Q9Y468. Potency, µM (doses to about 57.1 µM), inactives show top-dose activity, negative = inhibition, actives largely listed as inhibitors; note: nearly all actives have a fitted effect of over 60% in size
#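 L3MBTL1 (50 nM) pre-complexed 30 min with biotinylated H3(1-15)K9me1 peptide (75 nM), then compounds added for 30 min at room temperature; AlphaScreen streptavidin donor/nickel chelate acceptor beads (10 ug/mL final) read after 30 min dark incubation.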
# APEX1 inh: qHTS Assay for Inhibitors of the Human Apurinic/apyrimidinic Endonuclease 1 (APE1) | recombinant APE1, TAMRA/BHQ-2 abasic DNA cleavage fluorescence | Potency, µM (highest dose often 65.8 µM), for inactives: top-dose activity change, negative = inhibition, most hits filed as inhibitors | 0.35% of 350,000 active;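 note: plate controls were vehicle for no effect and reference inhibitor for full effect; nearly all actives have a fitted effect of over 55% in size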
#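 0.75 nM APE1 + cpd, 15 min RT; start w/ 50 nM TAMRA/BHQ-2 THF-abasic dsDNA; kinetic fluor 525/598 nm ×3 reads @60 s; Δ(read3−read1); normalized to DMSO and NSC13755 control wells.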
# Active calls of the source: *; i = inactive; ? = inconclusive; · = no result given; ! = not active in a repeat; [ ] = another dose, or the depositor's remark. Unless noted, calls come from the whole dose curve; as a rule, active = well fitted curve in the direction sought with a large enough effect; inconclusive = small, poorly fitted or top-dose-only effect, or another doubt; inactive = no such curve, though single readings can be large; an effect the other way counts as inactive or inconclusive. Unless noted, % is set by controls: 0 for no effect and ±100 for the full control effect; potency is the fitted concentration of half-maximal effect.
SMILES,KDM4E inh,RECQ1 inh,KAT2A inh,BLM helicase inh,L3MBTL1 inh,APEX1 inh
CCOC(=O)C(C(C)=O)c1c(Br)c(O)c(O)c2c(C(=O)c3ccc(C)cc3)coc12 (centres undefined),25µM*,?,-13%,-13%,-23%,-8%
CC1N(C)c2cc(NC(=O)c3ccco3)ccc2C1(C)C (centres undefined),3%,25µM*,-4%,?,-14%,?
CCOC(=O)[C@@H]1[C@H]2COc3cc(OC)ccc3[C@H]2N2C(=O)N(c3ccc(C)cc3)C(=O)[C@]12C,·,·,-2%,·,-3%,-8%
COc1ccccc1NC(=O)c1ccc(Cl)c(S(=O)(=O)NCc2ccco2)c1,·,·,1%,·,1%,12%
COc1ccc2c(c1)CC/C(=C\c1ccc(OC)c(Cn3cccn3)c1)C2=O,-22%,-1%,-15%,-9%,·,3%
C=CCN(CC=C)C(=S)Nc1ccc2nsnc2c1,?,-4%,-18%,3.5µM*,8.9µM*,-12%
CN(C)c1ccc(NC(=O)CC(NCc2ccccn2)C(=O)O)cc1 (centres undefined),4%,i,0%,1%,13µM*,-2%
CN(C)c1ccc(O)c2c1C[C@H]1C[C@H]3[C@H](N(C)C)C(=O)C(C(N)=O)=C(O)[C@@]3(O)C(=O)C1=C2O,·,·,·,·,·,13µM*!
CCC(=O)N1CCc2cc(Br)cc(S(=O)(=O)CCC(=O)N(C)c3cccc(C)c3)c21,·,·,-1%,-2%,28µM*,-20%
COc1cccc(C(=O)Nc2cccc(NC(=O)c3ccc(Cl)cc3Cl)c2)c1,·,·,-20%,-4%,·,·
CC(=O)Nc1ccc2c3c(cccc13)C(=O)N(c1ccccc1)C2=O,?,-5%,22µM*,-2%,7%,-3%
O=C(O)c1ccc2c(c1)C(=O)/C(=C\c1ccco1)C2=O,-29%,?,-19%,140%,3.2µM*,7.9µM*
O=C(N/N=C/c1c[nH]c2ccccc12)c1cc(-c2ccccc2)n[nH]1,-29%,25µM*,-4%,-19%,-12%,8%
COc1ccc(OC2C=CC(c3ccccc3)OC2CO)c(C(C)(C)C)c1 (centres undefined),·,-11%[11.5 µM],·,-6%[12.4 µM],·,-5%[12.4 µM]
Nc1nc(COC(=O)C2CCN(C(=O)c3ccc(Cl)cc3)CC2)nc(Nc2ccccc2)n1,·,·,-5%,·,-8%,12%
CCOc1cccc(/C=N/NC(=S)Nc2cc(S(=O)(=O)N3CCOCC3)ccc2N2CCOCC2)c1O,32µM*,-4%,-2%,-5%,?,-5%
COC(=O)C1=CN(Cc2ccc(OC)cc2)C=C(C(=O)OC)C1c1cccs1,?,-21%,-18%,-14%,170%,?
C=CCN1C=C2C(=O)C(C)(OC(=O)c3cccs3)C(=O)C=C2C=C1CCCC(=O)OC (centres undefined),16µM*!,-11%[11.5 µM],-17%,-2%[12.4 µM],·,-9%[12.4 µM]
CC1(C)OC2OC(C(=O)N/N=C/c3cc(Br)ccc3O)C3OC(C)(C)OC3C2O1 (centres undefined),28µM*,-3%,-10%,1%,3%,1%
CN(CC(=O)Nc1cccc(F)c1)C(=O)c1ccc(N2C(=O)c3ccccc3C2=O)cc1,·,·,-1%,·,-4%,57%
CC(C)[C@@H](CC(=O)N[C@@H]1CCNC[C@H]1C(=O)N[C@H](CC(=O)N[C@@H](CCC(=O)O)CC(=O)O)Cc1ccccc1)NC(=O)C[C@H](Cc1ccccc1)NC(=O)[C@@H]1CNCC[C@H]1N,9%,i,·,-15%,·,15%
O=P(c1ccccc1)(c1ccccc1)c1ccc(O)cc1,·,·,0%,-4%,2%,15%
C#CC(C)OC(=O)Nc1cccc(Cl)c1 (centres undefined),·,7%,5%,-3%,·,10%
COc1ccc(OC)c(/C=N/c2oc(-c3ccco3)c(-c3ccco3)c2C#N)c1,?,?,-22%,-4%,25µM*,?
COCCN(CC(=O)Nc1cccc(C)c1C)C(=O)c1cc2c(s1)CCC2,·,·,-7%,·,-25%,15µM*
SMILES,KDM4E inh,RECQ1 inh,KAT2A inh,BLM helicase inh,L3MBTL1 inh,APEX1 inh
Cc1cccc2cc(C(c3nnnn3C(C)(C)C)N(Cc3ccco3)CC3CCCO3)c(=O)[nH]c12 (centres undefined),-6%,-8%,-9%,-14%,?,28µM*
CCN1C(=O)[C@H]2[C@H]3[C@H](O)[C@H](O)C/C(=N/NC(=O)OCc4ccccc4)[C@H]3CC[C@@H]2C1=O,·,i[11.5 µM],·,0%[12.4 µM],·,11%[12.4 µM]
O=C(O)c1ccc(NC2=C/C(=N/S(=O)(=O)c3ccccc3)c3ccccc3C2=O)cc1,-20%,-7%,-11%,14µM*,·,?
C=CCn1c(SCC(=O)Nc2cc(C)on2)nc2sc(C)c(C)c2c1=O,10%,-7%,0%,-3%,·,15%
CCOC(=O)c1c(C)n(-c2ccccc2)c2ccc(OCCN(C)C)cc12,·,·,-22%,1%,·,-7%
CC1(C)CC(=O)C(C=Nc2cccnc2/N=C/C2=C(O)CC(C)(C)CC2=O)=C(O)C1,-27%,-2%,-4%,1%,·,-10%
O=C(CSc1nc2c(cnn2-c2ccc(F)cc2)c(=O)[nH]1)N1N=C(c2cccs2)CC1c1ccc(F)cc1 (centres undefined),5µM*,1%,1%,0%,4%,-1%
O=C(CSc1nnc(CNC(=O)c2ccccc2)o1)Nc1nccs1,·,·,-1%,0%,·,28%
COc1cc(NC(=O)c2ccc(-n3cnc4cccnc43)cc2)cc(OC)c1,·,·,0%,-2%,·,·
CN(C)c1ccc(NC(=O)CN2CCC(N3CCCCC3)CC2)cc1,32µM*,i,3%,-2%,·,17%
O=C(c1cccc(-n2cccc2)c1)N1CCN(S(=O)(=O)c2c(F)cccc2F)CC1,·,·,1%,-28%,·,16%
S=c1[nH]nc(-c2ccccn2)n1/N=C/c1ccc(Br)s1,-16%,-6%,0%,7%,28µM*,21%
CC1NC(=O)NC1CCCCCC(=O)NCCc1ccccc1 (centres undefined),-6%,-14%,-23%,1%,1.4µM*,-4%
COCCNC(=O)C1(C(F)(F)F)C/C(=C\CCO)CCCO1 (centres undefined),·,6%,·,2%,·,50µM*
COC(OC)[C@@H](C)[C@H](OC)[C@@H](C)[C@H](OC)c1ccccc1,·,-10%[11.5 µM],·,-7%[12.4 µM],·,21%[12.4 µM]
Nc1c(C(=O)Nc2ccc(Br)cc2)sc2nc(-c3ccco3)ccc12,?,-22%,-23%,-21%,1%,-14%

# Screening results (PubChem BioAssay)
